Hits are enriched below; roughly 22% of the tested compounds scored in any of these assays.
CYP2C19 inhib: blockers of cytochrome P450 2C19 activity – biochemical, luminescence, ADME assay, primary screen; 96,000 tested, 21% active; AID 778, 2007; inhibition, % at 5 µM; CYP2C19 Supersomes, luciferin-H EGE luminescence, 30 min; P33261;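 active = CYP2C19 inhibition above a set limit at 5 µM in the primary screen, cut at about 50% in these data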
Target sequence (P33261 whole entry, looked up): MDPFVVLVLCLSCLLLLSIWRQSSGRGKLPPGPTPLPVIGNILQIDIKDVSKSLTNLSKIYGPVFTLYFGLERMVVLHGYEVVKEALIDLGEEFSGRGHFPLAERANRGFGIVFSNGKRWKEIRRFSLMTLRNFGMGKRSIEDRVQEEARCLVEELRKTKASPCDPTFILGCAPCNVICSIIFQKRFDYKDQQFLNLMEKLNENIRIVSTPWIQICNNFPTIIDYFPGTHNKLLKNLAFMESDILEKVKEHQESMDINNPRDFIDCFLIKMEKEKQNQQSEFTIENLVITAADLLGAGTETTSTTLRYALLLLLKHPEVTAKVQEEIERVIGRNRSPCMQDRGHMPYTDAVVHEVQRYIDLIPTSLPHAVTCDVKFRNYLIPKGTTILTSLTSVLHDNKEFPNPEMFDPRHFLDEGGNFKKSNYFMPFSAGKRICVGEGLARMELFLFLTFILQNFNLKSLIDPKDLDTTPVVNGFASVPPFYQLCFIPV
CYP2C19 activ: human CYP2C19 activators, primary screen, biochemical, luminescence | AID 1025, 2008 | 96,000 tested, under 10 active | activation factor at 5 µM | recombinant CYP2C19, luciferin-H EGE luminescence; stronger effect = higher value; 0 = fully inhibited enzyme, 1 = untreated enzyme | Cytochrome P450 2C19 (Homo sapiens), P33261;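 active = activation factor of at least 2 at 5 µM in the primary screen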
E-sel TNF inh: E-selectin induction blockers in HUVEC – imaging, immunofluorescence, high content, primary screen; HUVEC TNFa-induced E-selectin immunofluorescence; inhibition, % at 2 µM; 120,000 tested, 0.71% active; AID 1246, 2008;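 active = inhibition above the batch mean plus 3 SD, and confirmed as a hit on visual image review, cut at about 43% in these data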
cytoskel mod: modifiers of F-actin cytoskeleton organization, primary screen, imaging, HUVEC, phalloidin staining, high-content imaging; 91,000 tested, 0.18% active; inhibition, % at 2 µM; AID 836, 2007; HUVEC TNFa F-actin phalloidin imaging;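 active = inhibition above the batch mean plus 3 SD and confirmed as a hit by visual image inspection, cut at about 30% in these data, passing the limit was not always enough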
CYP2C9 activ: human CYP2C9 activators, primary screen, biochemical, luminescence. Cytochrome P450 2C9 (Homo sapiens), P11712. recombinant CYP2C9, luciferin-H conversion; stronger effect = higher value; factor 1 = untreated enzyme, 0 = blocked. activation factor at 5 µM. 96,000 tested, 1.4% active. AID 1024, 2008;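 active = activation factor of 2 or more for CYP2C9 at a 5 µM dose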
CYP2C9 inhib: blockers of cytochrome P450 2C9 activity – biochemical, luminescence, ADME assay, primary screen; CYP2C9 Supersomes, luciferin-H conversion; AID 777, 2007; P11712; 96,000 tested, 20% active; inhibition, % at 5 µM;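 active = blocking of liver enzyme CYP2C9 beyond about 50% at 5 µM, limit read from the data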
Hits are given with their value; 0 = inactive; - = no result shown.

SMILES | CYP2C19 inhib | CYP2C19 activ | E-sel TNF inh | cytoskel mod | CYP2C9 activ | CYP2C9 inhib
COc1ccc(OC)c(NC=C2C(=O)OC3(CCCCC3)OC2=O)c1 | 0 | 0 | 0 | 0 | 0 | 0
CC(/C=N/NC(=O)c1ccco1)=C\c1ccccc1 | - | - | 0 | - | - | -
Cc1onc(-c2ccccc2Cl)c1C(=O)NCCN1Cc2ccccc2C1=O | 75.1 | 0 | - | 0 | 0 | 59.1
Cc1ccccc1C1CC(c2ccccc2OC(F)F)Nc2ncnn21 (stereo not drawn) | 75.1 | 0 | 0 | - | 0 | 59.7
O=C1c2ccccc2OCOc2ccccc21 | 0 | 0 | - | 0 | 0 | 0
Cn1nc(-c2ccc(N3CCOCC3)c(NS(=O)(=O)c3ccc(Cl)cc3)c2)c2ccccc2c1=O | 86 | 0 | 0 | 0 | 0 | 84
Cc1cc[n+]2c3c(cccc13)CCC2 | 0 | 0 | 0 | 0 | 0 | 0
CCOC(=O)N1CCN(CC(=O)Nc2ccc(OC)cc2)CC1 | 0 | 0 | 0 | 0 | 0 | 0
Cc1ccc2cccc(N=Cc3c(C)[nH]n(-c4ccccc4)c3=O)c2n1 | - | - | 0 | - | - | -
O=C(CN1CCN(c2ccccn2)CC1)Nc1ccccc1 | 56 | 0 | 0 | 0 | 0 | 0
CC(C)Cn1c(N)c(C(=O)COC(=O)c2ccc3c(c2)OCCO3)c(=O)n(C)c1=O | 60 | 0 | 0 | 0 | 0 | 67
COc1cccc(N2CCN(C(=O)CN(c3ccc(C)cc3)S(=O)(=O)c3c(C)n[nH]c3C)CC2)c1 | 58 | 0 | - | 0 | 0 | 81
CC(=O)c1cccc(NC(=S)NC(=O)c2cccc(C)c2)c1 | - | - | 0 | - | - | -
C=CCN=C1SC(C)C(=O)N1S(=O)(=O)c1ccccc1 (stereo not drawn) | 73 | 0 | 0 | 0 | 0 | 0
Cc1ccc(NCCc2ccc(C)nc2)cc1 | 96 | 0 | 0 | 0 | 0 | 0
COc1ccc(Cn2nnnc2C(c2ccc(N(C)C)cc2)N2CCC(C)CC2)cc1 (stereo not drawn) | 57.5 | 0 | 0 | 0 | 0 | 52.5
COC(=O)c1[nH]c2ccc(Br)cc2c1NC(=O)C(C)N1CCN(C2CCCCC2)CC1 (stereo not drawn) | 0 | 0 | - | 0 | 0 | 0
COc1ccc(N2CCN(Cc3cc(=O)oc4c3ccc3ccccc34)CC2)cc1 | 0 | 0 | - | - | 0 | 0
COc1ccc(-c2[nH]ncc2CNCCc2ncccc2C)cc1F | - | - | 0 | - | - | -
COCCCNC(=O)C1CCN(C(=O)Nc2ccc(Cl)cc2)CC1 | 0 | 0 | 0 | - | 0 | 0
CC(=O)OC1COC(N2CCc3cc([N+](=O)[O-])ccc32)C(OC(C)=O)C1OC(C)=O (stereo not drawn) | 72 | 0 | 0 | 0 | 0 | 81
COC(=O)c1ccc(NC(=O)C2CCCN(S(=O)(=O)c3cnc[nH]3)C2)cc1 (stereo not drawn) | 79 | 0 | - | 0 | 0 | 86
COC(=O)C1C(=O)CC(C)(O)C(C(=O)OC)C1c1ccccc1F (stereo not drawn) | 0 | 0 | 0 | 0 | 0 | 0
Cc1cc(C(=O)CSc2nc3ccc(Cl)cc3[nH]2)c(C)n1C | 94.5 | 0 | 0 | 0 | 0 | 93.0
O=c1c2ccccc2nnn1CSc1nnc2sc3ccccc3n12 | 0 | 0 | 0 | 0 | 0 | 0
SMILES | CYP2C19 inhib | CYP2C19 activ | E-sel TNF inh | cytoskel mod | CYP2C9 activ | CYP2C9 inhib
CCOC(=O)C(NCc1ccc2c(c1)OCO2)(NC(=O)CC)C(F)(F)F (stereo not drawn) | 97 | 0 | 0 | 0 | 0 | 88
Cc1cccc(-n2nnc(C(=O)NC3CCCc4ccccc43)c2N)c1 (stereo not drawn) | 0 | 0 | 0 | 0 | 0 | 0
Cc1ccc2oc(=O)n(Cc3ccccc3OC(C)C)c2c1 | 85.5 | 0 | 0 | 0 | 0 | 85.4
CC12CCC(C(=O)NCc3ccc4c(c3)OCO4)(CC1=O)C2(C)C (stereo not drawn) | 0 | 0 | 0 | 0 | 0 | 0
CC(C)NC(=O)CSCc1c(Cl)cccc1Cl | 0 | 0 | 0 | 0 | 0 | 0
O=[N+]([O-])c1cccc(CNCc2ccccc2)c1 | - | - | 0 | - | - | -
Cc1cc(-n2c(C)cc(C(=O)CSc3ncnc4ccccc34)c2C)no1 | 0 | 0 | - | 0 | 0 | 0
Cc1ccc(C(NC(N)=O)c2ccccc2C)cc1 (stereo not drawn) | 99.0 | 0 | 0 | 0 | 0 | 0
CCOC(=O)C1CN(S(=O)(=O)c2ccccc2)c2cc(S(=O)(=O)CC)ccc2O1 (stereo not drawn) | 0 | 0 | 0 | 0 | 0 | 0
CN(C)c1c([N+](=O)[O-])cc2[nH]c(=O)[nH]c2c1[N+](=O)[O-] | 0 | 0 | 0 | - | 0 | 0
O=C(COc1ccccc1)Nc1cccc2nsnc12 | 53 | 0 | 0 | - | 0 | 0
COc1ccc(-n2nc3c(c2NC(=O)C24CC5CC(CC(C5)C2)C4)CS(=O)C3)cc1 (stereo not drawn) | 0 | 0 | - | 0 | 2.4 | 0
O=C(OCCN1C(=O)c2ccccc2C1=O)c1cnccn1 | 0 | 0 | - | 0 | 0 | 0
O=C(OC1CCOC1=O)c1cc(-c2ccccc2)nc2ccccc12 (stereo not drawn) | 0 | 0 | 0 | 0 | 0 | 88
COc1ccc2nc(NC(=O)CSc3nc4cccnc4n3C)sc2c1 | 0 | 0 | 0 | 0 | 0 | 0
CN(CC(=O)Nc1ccc2c(c1)OCCO2)S(=O)(=O)c1cccc2cccnc12 | 78 | 0 | - | 0 | 0 | 94
CCOc1ccc(NC(=S)NCc2ccco2)cc1 | - | - | 0 | - | - | -
CCCC(=O)Nc1cc(Cl)ccc1N1CCN(C(=O)CC)CC1 | 86 | 0 | 0 | 0 | 0 | 85
c1nc(NCCN2CCOCC2)c2sc3nc(N4CCOCC4)c4c(c3c2n1)CCC4 | 0 | 0 | 65.5 | - | 0 | 0
O=C(C1CCCN(S(=O)(=O)c2cccc3cccnc23)C1)N1CCN(c2ccc(F)cc2)CC1 (stereo not drawn) | 61 | 0 | 0 | 0 | 0 | 0
CCC(Sc1nc(C)cc(=O)[nH]1)C(=O)Nc1nnc(C)s1 (stereo not drawn) | 0 | 0 | 0 | 0 | 0 | 0
Cc1cc2c(c(=O)o1)C(C13C=CC(CC1)C3)C(C#N)=C(N)O2 (stereo not drawn) | 72 | 0 | 0 | 0 | 0 | 75
CCCc1cc(C(=O)Nc2cc(C)nn2-c2ccccc2)no1 | 0 | 0 | - | 0 | 0 | 0
Cc1ccc(S(=O)(=O)Nc2ccc(S(=O)(=O)Nc3ncccn3)cc2)cc1 | 0 | 0 | - | 0 | 0 | 0
Cc1cccc(NC(=O)CC2CCC2)c1 | 0 | 0 | 0 | 0 | 0 | 0
SMILES | CYP2C19 inhib | CYP2C19 activ | E-sel TNF inh | cytoskel mod | CYP2C9 activ | CYP2C9 inhib
CSc1ccc(S(=O)(=O)Nc2ccc(NC(C)=O)cc2)cc1 | 100 | 0 | 0 | 0 | 0 | 94
CCOc1cc(/C=N/NC(N)=O)cc(Br)c1OCC(=O)Nc1ccccc1C | 59 | 0 | 0 | 0 | 0 | 82
CCCCOC(=O)Nc1nc(CC(=O)OCC)cs1 | 91 | 0 | 0 | 0 | 0 | 82
Cc1cc(C)nc(SCc2nnc(SCC(=O)N3CCCc4ccccc43)o2)n1 | 80 | 0 | - | 0 | 0 | 0
N#CCCn1nc(-c2ccc(Br)cc2)cc1Nc1ccccc1NC(=O)C(F)(F)F | - | - | 0 | - | - | -
O=c1ccc(Oc2nc(N3CCOCC3)nc(N3CCOCC3)n2)nn1-c1ccccc1 | 0 | 0 | 0 | 0 | 0 | 0
CN(C(=O)COC(=O)c1c[nH]c(=O)[nH]c1=O)C1CCCCC1 | 0 | 0 | 0 | 0 | 0 | 0
O=C(c1ccc2c(Cl)c3c(nc2c1)CCCC3)N1CCN(c2ccc(F)cc2)CC1 | - | - | 0 | - | - | -
Cc1ccc(-n2nnnc2SCC(N)=O)c(C)c1 | 0 | 0 | 0 | 0 | 0 | 0
Clc1ccc(NC2=NCCC2)cc1Cl | 0 | 0 | 0 | 0 | 0 | 0
O=C(NCC1CCCO1)[C@@H]1CSC2c3ccccc3C(=O)N21 (stereo partly drawn) | 0 | 0 | - | 0 | 0 | 0

High-throughput results from PubChem.
